Compound activity: PubChem BioAssay, National Center for Advancing Translational Sciences (NCATS)
Only some compounds are listed: those with a hit (about 8.2% of all), similar ones and a draw of the others.
ELG1 DNA repair: blocks ELG1-dependent DNA repair in HEK293T cells. Potency, µM (highest dose often 46.1 µM), for the others: at the highest dose activity change, negative = inhibition, most hits filed as inhibitors. HEK293T ELG1-luciferase reporter, luminescence, 16 h; DNA damage induced by 5-fluorouridine. AID 504467. 2.3% of 330,000 active; note: % is set by controls: 0 for no effect and ±100 for the full control effect; nearly all actives have a fitted effect of over 55% in size
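5-Fluorouridine DNA damage + compound/DMSO, 2,000 cells/well, 16 h, 37 °C/5% CO2. ONE-Glo, 30 min RT, luminescence. Readout = decrease in reporter signal.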
KB-3-1 cytotox: kills parental KB-3-1 adenocarcinoma cells | KB-3-1 viability, CellTiter-Glo ATP luminescence, 72 h | Potency, µM (doses to about 46.1 µM), actives largely listed as cytotoxic | 1.4% of 400,000 active | AID 1347075; note: % is set by controls: 0 for no effect and ±100 for the full control effect; nearly all actives have a fitted effect of over 60% in size
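Screening of KB-3-1 cells (DMEM, 10% FBS, phenol-red free) ran from lowest to highest compound concentration; after 72 h at 37 °C viability was read luminescently and curves fitted.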
SW480 rereplic: induces DNA re-replication in SW480 colon adenocarcinoma cells. AID 624297. 1.8% of 340,000 active. SW480 DNA re-replication, Hoechst DNA content imaging, 48 h. Potency, µM (highest dose often 46.1 µM), for inactives: at the top dose re-replication activation, hits mostly activators; note: % of control where 0% means no effect; nearly all actives have a fitted effect of over 55% in size
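Quantitative HTS format with DMSO vehicle controls; 48 hr drug incubation at 37 C, then 40 min Hoechst staining and scanning imager measurement at 405 nm excitation.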
KB-V1 MDR tox: kills drug-selected multidrug resistant KB-V1 cells | Potency, µM (doses to about 46.1 µM), usual class: cytotoxic | KB-V1 MDR cells viability, CellTiter-Glo, 72 h | 3.4% of 400,000 active; note: % is set by controls: 0 for no effect and ±100 for the full control effect; nearly all actives have a fitted effect of over 60% in size
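Luminescent ATP read-out (CellTiter-Glo, 10 min) measures survival of drug-selected KB-V1 MDR cells after 72 h, 37 degrees C compound exposure. Medium: phenol-red-free DMEM, 10% FBS. Values from fitted concentration-response curves.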
MCF10A rereplic: induces DNA re-replication in MCF 10a normal breast cells. 2.9% of 350,000 active. Potency, µM (series often up to 46.1 µM), for inactives: at the top dose activity, positive = re-replication, most hits filed as activators. MCF 10A DNA re-replication, Hoechst nuclear intensity, 48 h. AID 624296; note: % of control where 0% means no effect; nearly all actives have a fitted effect of over 50% in size
An asterisk follows results filed as active; i = inactive; ? = inconclusive; nt = no result shown. Calls come from the whole dose curve; as a rule, active = well fitted curve in the direction sought with a large enough effect; inconclusive = small, poorly fitted or top-dose-only effect, or another doubt; inactive = no such curve, though single readings can be large; an effect the other way counts as inactive or inconclusive. Potency is the fitted concentration of half-maximal effect.

SMILES	ELG1 DNA repair	KB-3-1 cytotox	SW480 rereplic	KB-V1 MDR tox	MCF10A rereplic
Cc1ccc(C)c(SCC(=O)Nc2cccnc2Cl)c1	8%	i	-16%	i	1.6µM*
O=C1NC(c2cccc3ccccc23)Nc2ccc(Cl)cc21 (centres undefined)	nt	0.18µM*	0.73µM*	0.23µM*	?
CCOCCCNC(=O)c1c(NC(=O)c2nc(SCC)ncc2Cl)sc2c1CCCC2	nt	i	nt	i	nt
COc1cc2c(cc1NC(=O)CN(C)Cc1ccc(OC)c(OC)c1)oc1ccccc12	15µM*	?	18µM*	?	9.2µM*
O=C(NCCN1CCOCC1)c1cc(-c2ccc(Cl)cc2)on1	14%	i	3%	21µM*	-6%
CCOc1cccc(C2C=C(c3ccc4c(c3)OCO4)NC(c3ccc(Cl)cc3)N2)c1O (centres undefined)	nt	10µM*	nt	i	nt
Cn1c(SCC(=O)NC2CCCCC2)nnc1-c1ccccc1F	-4%	i	9.2µM*	i	-20%
Cc1cccc(C)c1NC(=O)C(C)Sc1nnc(C)n1CC1CCCO1 (centres undefined)	1%	i	-73%	i	-3%
COc1cccc(CN(C)CC(O)COc2cc(Cl)ccc2Cl)c1 (centres undefined)	-2%	i	1%	i	-11%
COc1cc(C(=O)OCC(=O)N2CCNC2=O)cc(Cl)c1OC	12%	i	-3%	i	2%
COC(=O)c1ccc(-c2sc3nc(N4CCOCC4)c4c(c3c2N)CC(C)(C)OC4)o1	5.2µM*	i	0.71µM*	i	?
O=C(CCC(=O)Nc1ccc(F)cc1)N/N=C/c1cc([N+](=O)[O-])ccc1O	?	i	?	i	17%
Cc1ccc2c(c1)N(C(=O)Nc1cccc(C)c1C)CCO2	nt	i	nt	i	nt
Cc1cc2cc(C#N)c(SCC(=O)Nc3nonc3C)nc2cc1C	?	i	?	i	15µM*
COc1cc2ccccc2cc1C(=O)N(CCN(C)C)c1nc2ccc(Br)cc2s1	-12%	?	23µM*	?	?
O=S(=O)(c1ccc(-c2cnc(C3CC3)o2)cc1)N1CCN(c2ccccc2)CC1	?	i	4%	i	30%
CCCCC(=O)N(C)c1c(CC)nc2c(OCC(=O)N3CCOCC3)cccn12	nt	i	nt	i	nt
CCCCN(Cc1cc2ccccc2[nH]c1=O)S(=O)(=O)c1ccc(C)cc1	?	?	6%	i	-1%
CC(C)(C)NC(=O)c1cccc(NC(=O)CSc2ccc(Cl)cc2)c1	?	?	-147%	15µM*	-3%
COc1ccccc1NC(=O)c1ccc(COc2ccccc2OC)o1	?	i	8%	i	-7%
Cc1cc2ncn(/N=C/c3ccc([N+](=O)[O-])s3)c2cc1C	4%	i	?	?	-5%
Cn1c(CCNC(=O)c2ccccc2)nc2cc(NC(=O)c3ccco3)ccc21	?	?	-1%	16µM*	10%
CCOc1ccccc1Nc1nc2ccccc2c2nncn12	nt	i	nt	i	nt
O=c1c2cccnc2[nH]c(=S)n1CCCN1CCN(c2ccccc2F)CC1	-8%	13µM*	-1%	i	?
CCOC(=O)c1c(N)sc2c(OCC)c(Br)ccc12	9%	i	21µM*	i	?
CCC(C(=O)NC1CCCC1)N(C(=O)Cn1nnc(-c2ccc(C)o2)n1)C(C)(C)C (centres undefined)	2%	i	7%	1.2µM*	-1%
COc1cc(/C=C2/SC(=S)N(CCC(=O)Nc3cccnc3)C2=O)cc(OC)c1OC	nt	i	nt	i	nt
CNc1c(Br)cc(/C=C2\C=Cc3ccccc32)cc1Br	nt	i	nt	i	nt
O=S(Cc1ccc(Br)cc1)Cc1nnc(SCc2c(Cl)cccc2Cl)n1-c1ccccc1 (centres undefined)	?	i	-3%	0.82µM*	?
Cc1cccc(Nc2nc(-c3ccccn3)cs2)n1	?	9.2µM*	?	0.52µM*	21%
